Compounds without any hit were thinned out: in the full panel of roughly 83,000, 20% have a hit.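 In brief: 96-well plates, 48 h treatment, single concentration, percent growth endpoint.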 Values without a mark were called inactive. Active and inactive are the calls of the source. The calls were made as follows: active = growth percent below 10; inactive = the rest.

In the test the test system is DU-145 prostate. As to the kind of experiment: NCI-60 one-dose screen, 48 h (100 = growth as untreated, 0 = no growth, -100 = all killed). Particulars: 10 µM unless noted.
Consider `O=C(Nc1cccc2ccccc12)c1cc2ccccc2cc1O`, for which the growth is 25.7%.

Turning to `COc1cc2c(O)n(CCCN3CCOCC3)c3c4cnc5cccc(c(=O)c3c2cc1OC)c54`, the growth is 18%.

Consider `C#CCNC(=O)CC[C@@H](C)[C@H]1CC[C@H]2[C@@H]3CC[C@@H]4CC(=O)CC[C@]4(C)[C@H]3CC[C@]12C`, for which the growth was -38.1% [100 µM] (active).

In the case of `COc1ccc(NC(=O)Nc2ccc(-c3cccnc3)cc2N2CCC(CO)CC2)cc1`, the growth is 55.3%.

For `CC1(C(=O)O)CCC(N)(C(=O)O)C1(C)C` (centres undefined), the growth is 118%.

With `COc1ncc(-c2ccc3nccc(C#CCCCCC(=O)NO)c3c2)cc1NS(=O)(=O)c1ccc(F)cc1F`, the growth was 12.4%.

Regarding `O=C(O)CC1CCCCC1c1ccccc1` (centres undefined), the growth is 117%.

As to `CC(C)=CC/C=C(/C)[C@H]1CC[C@]2(C)[C@@H]1CC[C@@H]1[C@@]3(C)CCC(=O)NC(C)(C)[C@@H]3CC[C@]12C`, the growth was 12.2% [100 µM].

As to `Cc1nc(Cl)c2c(n1)N(C)c1ccc(Cl)cc1C(C)C2` (centres undefined), the growth is 105%.

Consider `Cc1ccc(N)c(O)c1`, for which the growth was 115%.

For the compound `Nc1ccc(Cl)c([N+](=O)[O-])c1`, the growth was 107%.

As to `O=[N+]([O-])c1cccc(N=NNc2cccc([N+](=O)[O-])c2)c1`, the growth was 86.2%.

Consider `C=C(C)[C@@H]1CC[C@]2(C)[C@H](CC[C@@H]3[C@@H]([C@@](C)(O)CCC=C(C)C)CC[C@]32C)[C@@]1(C)CCC(=O)N1CCN(C)CC1`, for which the growth was -80% [100 µM] (active).

As for `Cn1cc(-c2noc(C(=O)c3cn(C)c4ncc(Br)cc34)n2)c2ccccc21`, the growth is 100%.

The record behind these values is PubChem BioAssay (NCI).
